In the supplement of paper PMC13380429:

What was measured:
[1] = test system: Vero E6 infected with SARS-CoV-2; test: morphology score (similarity to uninfected cells); higher = more like uninfected cells; settings: 24 h
[2] = test system: Vero E6 infected with SARS-CoV-2; test: SARS-CoV-2 infection rate relative to infected DMSO; higher = more infection, active = 60 or less; settings: 24 h

Compound | morphology score [1] | SARS-CoV-2 infection rate [2]
COc1cc(C(=O)N2CCC(N3CCN(C)CC3)CC2)ccc1Nc1ncc2c(n1)N(C)c1ccccc1C(=O)N2C (0.833333 µM) | 0.0522 | 100% (inactive)
C[C@H](N[C@@H](CCc1ccccc1)C(=O)O)C(=O)N1CCC[C@H]1C(=O)O [enalaprilat] (10 µM) | -0.0398 | 107% (inactive)
COc1ccc(CCNCC(O)COc2cccc(C)c2)cc1OC (stereo not drawn) [bevantolol] (10 µM) | -0.027 | 110% (inactive)
COCCOc1ccc(N2CCN(CCn3ncc4c3nc(N)n3nc(-c5ccco5)nc43)CC2)cc1 [preladenant] (10 µM) | 0.0084 | 111% (inactive)
COc1ccc(-n2nc(CCC(=O)N(C)O)cc2-c2ccc(Cl)cc2)cc1 [tepoxalin] (0.833333 µM) | 0.0433 | 104% (inactive)
Fc1ccc(C(c2ccccc2)(c2ccccc2F)n2ccnc2)cc1 (stereo not drawn) [flutrimazole] (10 µM) | 0.166 | 108% (inactive)
CC(Oc1c(Cl)cccc1Cl)C1=NCCN1 (stereo not drawn) [lofexidine] (10 µM) | -0.13 | 102% (inactive)
CC(=O)NCC(=O)N1[C@@H]2CC[C@H]1c1ccc(Nc3ncc(C(F)(F)F)c(NC4CCC4)n3)cc12 (0.833333 µM) | -0.071 | 124% (inactive)
O=C(Nc1ccccc1C(=O)NC1CCCCNC1=O)c1cc2ccccc2s1 (stereo not drawn) (10 µM) | 0.0242 | 99.5% (inactive)
